The sample as a whole holds a higher share of hits than the screen did.
Pf Dd2 inh: qHTS Primary assay for Inhibitors of Plasmodium falciparum Dd2 growth in vitro | Potency, µM (doses to about 28.9 µM), for the others: top-dose activity, negative = inhibition, usual class: inhibitors | P. falciparum Dd2 growth, SYBR Green, 72 h | hit rate 4.3% among 120,000; active = well fitted inhibition curve with a large enough effect;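 also: plate controls were DMSO vehicle for no effect and reference drug for full effect; nearly all actives have a fitted effect of over 65% in size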
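Infected erythrocytes (Dd2, 0.3% parasitemia, 2.5% hematocrit final) are added to compound in RPMI-1640/Albumax II medium, grown 72 h at 37C in low oxygen, then lysed with saponin/Triton-X containing SYBR Green and read by fluorescence.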
The depositor's hits bear a star; i = inactive; [ ] = remark or other dose. Potency is read from the fitted curve at half-maximal effect.

SMILES	Pf Dd2 inh
Cc1noc(C)c1[S+](=O)([O-])NC1CCN(c2nc3ncccc3o2)CC1	5.1%
Cc1ccccc1Nc1nnc(-c2ccc(C)c(S(=O)(=O)NCC3CCCO3)c2)c2ccccc12 (configuration not stated)	5.62µM*
CN1C(=O)CC(C(=O)O)C12CCN(Cc1cccc(-c3ccccc3)c1)CC2 (configuration not stated)	-16.1%
Cc1c(C(=O)Nc2ccc(C(=O)O)cc2)nnn1-c1ccccc1	-4.4%
C[C@@]12CO[C@@H](CNC(=O)C3CCCC3)O[C@@H]1CC[C@]1(C)[C@@H]2CC[C@@H](O)[C@H]1CC(=O)NCc1ccccc1	i
Cc1nn(C(C)C(=O)N2CCN(c3ccc(Cl)cc3)CC2)c(=O)c2cc3occc3n12 (configuration not stated)	34.6%
CS(=O)(=O)N(C1CC1)C1CCOC2(CCN(C(=O)c3ccccc3)CC2)C1 (configuration not stated)	-17.9%
O=C(c1n[nH]c(=O)c2ccccc12)N1CCC(Cc2noc(-c3ccncc3)n2)C1 (configuration not stated)	-27.1%
FC(F)(F)c1ccc2nc([C@H]3CCN(C4CCCCC4)C3)[nH]c2c1	7.94µM*
O=C(NCc1cccn1Cc1ccccc1)Nc1cccc(C(F)(F)F)c1	8.91µM*
COCCNC(=O)c1ccc(OC2CCN(CCC(C)c3ccc(C)o3)CC2)c(Cl)c1 (configuration not stated)	4.47µM*
CCCc1noc(-c2cccn3c(CNC(=O)c4ccccc4F)nnc23)n1	0.0%
O=C1CCN(S(=O)(=O)c2cccc3cccnc23)CCCC(CO)CCN1 (configuration not stated)	14.9%
CCOc1ccc(CN2C(=O)c3ccccc3Sc3ccc(C(=O)NC)cc32)cc1	-14.0%
O=C(O)c1cc(Br)cc(S(=O)(=O)NCC2CCCO2)c1 (configuration not stated)	6.4%
CCOc1ccc(C2c3c(-c4cc(C)ccc4O)n[nH]c3C(=O)N2Cc2cccnc2)cc1OCC (configuration not stated)	11.2µM*
Cc1nc2ccc(C(=O)N3CCCC(C)(Cc4ccc5c(c4)OCO5)C3)cc2o1 (configuration not stated)	-10.9%
CCCN1CCC2(CCN(C(=O)COC)CC2)Oc2ccccc21	-18.1%[44.1 µM]
COc1ccc2[nH]c(C[C@@H]3C[C@@H](C(C)C)[C@H](CNC4CCN(C(C)=O)CC4)C=C3C)nc2n1	i
O[C@@H]1C[C@@H](c2nc(Cc3ccccc3)no2)N(Cc2cc3ccccc3o2)C1	14.1µM*
Cc1cn2nc(C(=O)N3CCC(NC(=O)c4ccccc4F)CC3)cc2c(=O)[nH]1	-25.4%
CCC(=O)N1Cc2ccccc2CC2(CCN(CC3CCNCC3)C2)C1 (configuration not stated)	7.7%
CC1=C[C@@H](CNC(=O)CC2(CC(=O)O)CCCC2)[C@H](C(C)C)C[C@H]1Cc1nc2ccccc2n1C	i
O=C(c1cccc(OC(F)F)c1)N1CCn2nc(C(O)C3CC3)cc2C1 (configuration not stated)	-10.8%
COc1cc(NC(=O)N2CCC(CN3CCc4ccccc4C3)CC2)cc(OC)c1	10.7%
SMILES	Pf Dd2 inh
Cc1ncsc1CN1CCn2c(nnc2[C@@H]2C[C@@H](O)CN2Cc2cccnc2)C1	10.2%
O=C(NCCN1CCCCC1)c1cc2c(s1)CCN(C(=O)c1ccc(Cl)cc1)C2	-4.8%
COc1ccc(CCNC(=O)c2cnn(-c3cccc(C)c3)c2C2CCNCC2)cc1OC	-20.3%
O=C(Cn1nnc(-c2ccc(Cl)cc2)n1)NCc1ccc(F)cc1	-4.0%
COc1ccc(-c2cc(N3CCCC(NC(=O)c4cc(Cl)ccc4OC)C3)n[nH]2)cc1 (configuration not stated)	-10.0%
CS(=O)(=O)NC[C@H]1OC[C@@H](NC2CCC(F)(F)CC2)[C@@H]1O	24.7%[44.1 µM]
COCCn1c(C)nnc1-c1cc(-c2ccc(OC)c(OC)c2)ccn1	-12.2%[44.1 µM]
O=C1Nc2ccccc2CC12CCN(Cc1ccc(OC(F)(F)F)cc1)C2 (configuration not stated)	11.2µM*
CC(=O)c1c(C)nn(CCC(=O)N[C@H]2CCOC[C@H]2C2CCOCC2)c1C	-3.9%
CCN(CCCNC(=O)c1cc2c(=O)n(CC)c3ccccc3c2s1)c1ccccc1	-1.1%
Cc1cccc(-c2noc(-c3ccc(NC4CCCC4)c([N+](=O)[O-])c3)n2)c1	27.0%
Fc1ccc(C2=CC(c3ccc(F)cc3)n3c(nc4ccccc43)N2)cc1 (configuration not stated)	67.2%
CC1=C(c2ccc(F)cc2)S(=O)(=O)NC1=NCc1ccccc1F	79.1%
COC1C(=O)N(c2cccc(F)c2)C12CCN(S(=O)(=O)c1ccccc1C)CC2 (configuration not stated)	12.6µM*
Fc1ccc(-c2cc(CC3(NCc4cccnc4)COC3)no2)cc1	-11.1%[44.1 µM]
COc1ccc(C(=O)N2CCC3(CC2)c2[nH]c4ccccc4c2CCN3C)cn1	-9.7%
O=C(c1ccc2nnc(-c3cccc(OC(F)(F)F)c3)n2c1)N1CCOCC1	4.8%
CCn1cc(C(=O)NCc2ccccc2OC)c(=O)c2cc(S(=O)(=O)N3CCCCC3)ccc21	10µM*
O=C(c1ccc2c(c1)N(Cc1ccc(F)cc1)C(=O)c1ccccc1S2(=O)=O)N1CCCC1	-10.1%
CC(C)NC(=O)NC[C@H]1OC[C@@H](NC2CCCC2)[C@@H]1O	24.8%[44.1 µM]
COc1ccc(N2CCN(C(=O)c3cn(CC(C)C)c(=O)c4c3c3ccccc3n4C)CC2)cc1	10µM*
